According to PubChem BioAssay (NCATS):
Several values for one entry are separate records, joined by “and”; a condition that tells them apart may be missing. Identical values can stand only once. Inconclusive results are not listed. For some of these results: Results with a measured potency or affinity are listed apart. Activity calls are given as the source filed them.

How the values were obtained:
[1] = Ebola virus entry assay, green fluorescence channel
[2] = Ebola virus entry assay, blue channel fluorescence
[3] = Ebola virus entry assay, green fluorescence channel; remark: listed apart in the source
[4] = Ebola virus entry assay, ratio channel readout
[5] = Ebola virus entry assay, blue channel fluorescence; remark: listed apart in the source
[6] = Ebola virus entry assay, ratio channel
[7] = Ebola virus entry assay, green channel fluorescence
[8] = Ebola virus entry assay, blue channel fluorescence; remark: listed apart in the source
[9] = Ebola virus entry assay, reporter ratio channel; AC50: Channel type: primary unless noted; outcome: Channel type: primary unless noted
[10] = Ebola virus entry reporter assay, green channel fluorescence
[11] = qHTS profiling of the MIPE4 collection as inhibitors of Plasmodium falciparum (HB3) proliferation (AID 743347);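 further: plate controls were DMSO vehicle wells for no effect and artemisinin wells for full effect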; settings: P. falciparum HB3 in erythrocytes, SYBR Green DNA, 72 h; at 28.5 µM (top of the series) unless noted
In short: (§1)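 Erythrocytes infected with P. falciparum (0.3% parasitemia, 2.5% hematocrit) incubated with compounds 72 h at 37 C, 5% CO2. Lysis with saponin/Triton buffer containing SYBR Green I, overnight at room temperature in the dark; DNA fluorescence (485/535 nm) normalised to 0.29 uM artemisinin and DMSO.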

[12] = Ebola virus entry assay, blue channel (ratio component)
[13] = qHTS profiling of the MIPE4 collection as inhibitors of Plasmodium falciparum (3D7) proliferation (AID 743344);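 further: scaled between DMSO vehicle wells and 0.29 µM artemisinin as full inhibition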; settings: P. falciparum 3D7 in erythrocytes, SYBR Green DNA fluorescence, 72 h; at 28.5 µM (top of the series) unless noted
In short: as §1

[14] = qHTS profiling of the MIPE4 collection as inhibitors of Plasmodium falciparum (DD2) proliferation (AID 743345); settings: P. falciparum Dd2 in erythrocytes, SYBR Green DNA, 72 h; at 28.5 µM (top of the series) unless noted
In short: as §1

[15] = qHTS profiling of the MIPE4 collection as inhibitors of Plasmodium falciparum (DD2) proliferation (Rep 2) (AID 743346); settings: P. falciparum Dd2 in erythrocytes, SYBR Green DNA, 72 h; at 28.5 µM (top of the series) unless noted
In short: as §1

[16] = qHTS assay for cell viability of HEK293 cells (AID 743288; active means well fitted cell-killing curve with a large enough effect; further: on the % scale 0 is the no-effect control and ±100 the full control effect; nearly all actives have a fitted effect of over 50% in size); settings: ATP luminescence (CellTiter-Glo), 18 h; max response: stronger effect = lower value
In short: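 Parental HEK293 cells, 2,000 per well, preincubated at least 5 h at 37 C, then exposed to compounds in DMSO for 18 h at 37 C. Viability by CellTiter-Glo ATP luminescence after 30 min at room temperature.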

[17] = qHTS assay for cell viability of the p53RE-bla HCT-116 cell line (AID 743292; active means well fitted cell-killing curve with a large enough effect; further: on the % scale 0 is the no-effect control and ±100 the full control effect; nearly all actives have a fitted effect of over 55% in size); settings: p53RE-bla HCT-116 viability, ATP luminescence, 16 h; series mostly up to 95 µM
In short: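 Luminescent ATP quantitation (CellTiter-Glo) served as the viability read-out; reagent was added after 16 h compound exposure at 37 C and read after 30 min at room temperature. Cells: p53RE-bla HCT-116, 4,000 per well.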
Wherever efficacy is given: 0% is about no effect.

Cc1nccn1CC1CCc2c(c3ccccc3n2C)C1=O (stereo not given)
active: AC50 [5] 22.4 µM | AC50 [6] 22.4 µM | AC50 [9] 22.4 µM
inactive: efficacy [1] -22.2% | outcome [2] | outcome [3] | outcome [4] | outcome [7] | outcome [8] | outcome [10]

CC(COc1ccccc1)N(CCCl)Cc1ccccc1 (stereo not given)
inactive: efficacy [1] 44% | outcome [2] | outcome [3] | outcome [4] | outcome [7] | outcome [8] | outcome [10]
91.2%: growth, % of control [11]
active: AC50 [5] 28.2 µM | AC50 [6] 17.8 µM | AC50 [9] 17.8 µM

CN(C)CC[C@@H](c1ccc(Br)cc1)c1ccccn1
inactive: efficacy [1] 34.2% | outcome [2] | outcome [3] | outcome [4] | outcome [6] | outcome [7]
active: AC50 [5] 39.8 µM | AC50 [9] 39.8 µM

COc1c(C)c2c(c(O)c1C/C=C(\C)CCC(=O)OCCN1CCOCC1)C(=O)OC2
inactive: efficacy [1] -9.5% | outcome [2] | outcome [3] | outcome [4] | outcome [5] | outcome [6] | outcome [7] | outcome [9] | outcome [12]

O=NN(CCCl)C(=O)NCCCl
inactive: efficacy [1] -15% | outcome [2] | outcome [3] | outcome [4] | outcome [5] | outcome [6] | outcome [7] | outcome [8] | outcome [9] | outcome [12] | outcome [10]
102%: parasite growth remaining, % of DMSO control (lower = more inhibition) [14]
150%: parasite growth, % of control (lower = inhibition) [15]
95.8%: parasite growth, % of DMSO control [13]
83.1%: growth, % of control [11]

CCN(CCO)CCCC(C)Nc1ccnc2cc(Cl)ccc12 (stereo not given)
active: AC50 [5] 1.12 µM | AC50 [6] 1.41 µM | AC50 [9] 1.41 µM
inactive: efficacy [1] 21.3% | outcome [2] | outcome [3] | outcome [4] | outcome [7]

O=C1Nc2ccc(Cl)cc2[C@@](C#CC2CC2)(C(F)(F)F)O1
inactive: efficacy [1] -11.3% | outcome [2] | outcome [3] | outcome [4] | outcome [7]
active: AC50 [5] 17.8 µM | AC50 [6] 22.4 µM | AC50 [9] 22.4 µM

CCCC(C)(COC(N)=O)COC(=O)NC(C)C (stereo not given)
91%: parasite growth remaining, % of DMSO control (lower = more inhibition) [14]
119%: parasite growth, % of control (lower = inhibition) [15]
inactive: max response [16] -8.51% and -1.5% | Potency [17] | efficacy [1] 22.1% | outcome [2] | outcome [3] | outcome [4] | outcome [5] | outcome [6] | outcome [7] | outcome [8] | outcome [9] | outcome [12]
100%: growth, % of control [11]
93%: parasite growth, % of DMSO control [13]

CCN(C)C(=O)Oc1cccc([C@H](C)N(C)C)c1
69.6%: parasite growth, % of control (lower = inhibition) [15]
82.1%: growth, % of control [11]
92%: parasite growth, % of DMSO control [13]
inactive: efficacy [1] 11.7% | outcome [2] | outcome [3] | outcome [4] | outcome [5] | outcome [6] | outcome [7] | outcome [8] | outcome [9] | outcome [12] | outcome [10]

CC[C@H](C)C(=O)O[C@H]1C[C@@H](C)C=C2C=C[C@H](C)[C@H](CC[C@@H]3C[C@@H](O)CC(=O)O3)[C@H]21
inactive: efficacy [1] 16.1% | outcome [2] | outcome [3] | outcome [4] | outcome [5] | outcome [6] | outcome [7] | outcome [9] | outcome [12]

O=C1CC[C@@]2(O)[C@H]3Cc4ccc(O)c5c4[C@@]2(CCN3CC2CC2)[C@H]1O5
83.3%: growth, % of control [11]
113%: parasite growth remaining, % of DMSO control (lower = more inhibition) [14]
inactive: efficacy [1] -27.7% | outcome [2] | outcome [3] | outcome [4] | outcome [5] | outcome [6] | outcome [7] | outcome [8] | outcome [9] | outcome [12] | outcome [10]
64.4%: parasite growth, % of control (lower = inhibition) [15]
94.1%: parasite growth, % of DMSO control [13]

C=C[C@H]1CN2CC[C@H]1C[C@@H]2[C@@H](O)c1ccnc2ccc(OC)cc12
active: AC50 [5] 20 µM | AC50 [9] 35.5 µM
inactive: efficacy [1] 36.3% | outcome [2] | outcome [3] | outcome [4] | outcome [6] | outcome [7] | outcome [8] | outcome [10]

Clc1ccc(C(c2ccccc2Cl)C(Cl)Cl)cc1 (stereo not given)
inactive: efficacy [1] -31.8% | outcome [2] | outcome [3] | outcome [4] | outcome [7]
active: AC50 [5] 31.6 µM | AC50 [6] 22.4 µM | AC50 [9] 22.4 µM

C=C(CC)C(=O)c1ccc(OCC(=O)O)c(Cl)c1Cl
inactive: efficacy [1] 39.8% | outcome [2] | outcome [3] | outcome [4] | outcome [7]
active: AC50 [5] 14.1 µM | AC50 [6] 15.8 µM | AC50 [9] 15.8 µM

Cc1ccc(S(=O)(=O)NC(=O)NN2CC3CCCC3C2)cc1 (stereo not given)
inactive: efficacy [1] -32.1% | outcome [2] | outcome [3] | outcome [4] | outcome [5] | outcome [6] | outcome [7] | outcome [9] | outcome [12] | outcome [10]

CC(=O)Oc1ccccc1C(=O)Nc1ncc([N+](=O)[O-])s1
inactive: efficacy [1] 16.8% | outcome [2] | outcome [3] | outcome [4] | outcome [5] | outcome [6] | outcome [7] | outcome [9]

CCn1cc(C(=O)O)c(=O)c2cc(F)c(N3CCNCC3)cc21
60.2%: parasite growth remaining, % of DMSO control (lower = more inhibition) [14]
82.1%: growth, % of control [11]
48%: parasite growth, % of DMSO control [13]
42.3%: parasite growth, % of control (lower = inhibition) [15]
inactive: efficacy [1] -31.6% | outcome [2] | outcome [3] | outcome [4] | outcome [5] | outcome [6] | outcome [7] | outcome [8] | outcome [9] | outcome [10]

CCOC(=O)C1=C(C)NC(C)=C(C(=O)OC)C1c1cccc(Cl)c1Cl (stereo not given)
inactive: efficacy [1] 20.7% | outcome [2] | outcome [3] | outcome [4] | outcome [5] | outcome [6] | outcome [7] | outcome [9] | outcome [12]
